Screens as filed in PubChem BioAssay.
Cycloheximide cs: affects cycloheximide protein synthesis inhibition readout, counter-screen. AID 2314. cell reporter, cycloheximide protein synthesis inhibition counterscreen. 12% of 300,000 active. max response, %; in the data active = max response mostly above about 13%, no sharp cut-off; inactive = mostly below about 14%; note: read at 38.3 µM for the half of the compounds with a filed dose; 0% is about no effect
HCMV antiviral: blocks human cytomegalovirus replication; HFF cells, HCMV-luciferase reporter, 72 h; active compounds read low; activity change, negative = inhibition, % at 57.5 µM; 4.5% of 410,000 active; in the data active = activity change below about -60%; inconclusive = no clear call, values can overlap the other calls; inactive = above about -39%; note: % is set by controls: 0 for no effect and ±100 for the full control effect
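After 16 h attachment at 37C, HFF cells received test compound and HCMV-luciferase (1 PFU/cell); reporter luminescence read 72 h later, data normalized against buffer-only and known inhibitor Salinomycin.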
Shiga toxin inh: blocks Shiga toxin action in Vero cells; Vero cells, Shiga toxin protein synthesis inhibition reporter; inhibition, % at 38.7 µM; 9.2% of 290,000 active; AID 2315; in the data active = inhibition mostly above about 28%, no sharp cut-off; inactive = mostly below about 43%; note: 0% is about no effect
Pf growth 96h: inhibits malaria parasite growth, 96 h; 6.9% of 320,000 active; P. falciparum luciferase reporter growth, 96 h; Potency, µM (highest dose often 28.7 µM), without a hit: at the highest dose activity change, negative = inhibition, actives largely listed as inhibitors; AID 504834; note: potency is the fitted concentration of half-maximal effect; % is set by controls: 0 for no effect and ±100 for the full control effect
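96 h incubation, 37 C, 5% CO2, of luciferase-reporter P. falciparum-infected RBCs (2% hematocrit, 0.05% parasitemia final) with test compounds; endpoint luminescence.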
Pf growth 48h: inhibits P. falciparum growth in the first generation, 48 h; Potency, µM (top dose mostly 28.7 µM), without a hit: top-dose activity change, negative = inhibition, actives largely listed as inhibitors; AID 504832; 5.9% of 310,000 active; P. falciparum luciferase growth in erythrocytes, 48 h; note: potency is the fitted concentration of half-maximal effect; % is set by controls: 0 for no effect and ±100 for the full control effect
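Compounds are pin-transferred into medium, infected erythrocytes (2% hematocrit, 0.1% parasitemia final) are added, and plates sit one parasite generation at 37 C in 5% CO2. Detection reagent is then added and luminescence measured.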
Active calls of the source: *; ? = inconclusive; · = no result shown; + = active, no number. Hits are enriched below; roughly 20% of the tested compounds scored in any of these assays. Unless noted, calls come from the whole dose curve; as a rule, active = well fitted inhibition curve with a large enough effect; inconclusive = small, poorly fitted or top-dose-only effect, or another doubt; inactive = no such curve, though single readings can be large or run the other way.

SMILES	Cycloheximide cs	HCMV antiviral	Shiga toxin inh	Pf growth 96h	Pf growth 48h
CCCNC(=O)Cn1ncc2c3ccccc3n(CCC)c2c1=O	·	11	·	·	·
CCOC(=O)C1CCCN(C(=O)c2cc3c(=O)n(C)c4ccccc4c3n2C)C1 (centres undefined)	-8	-2	-12	8.3µM*	·
O=C(CSc1nnc(NC(=O)c2ccc(F)cc2)s1)NCc1ccco1	29*	72	45*	196%	-18%
CCn1cc(C2C3=C(CC(C)(C)CC3=O)N(c3ccccc3)C3=C2C(=O)CC(C)(C)C3)c(C)n1	-4	-25	-13	8.3µM*	?
N#C/C(=C\c1cccnc1)c1nc2c(s1)CCCC2	44*	?	156*	14%	18%
O=C1NC(=O)C(CCc2ccncc2)(CCc2ccncc2)C(=O)N1CCc1ccccc1	-3	4	-11	2.9µM*	?
CCS(=O)(=O)N1Cc2ccccc2CC1C(=O)N(C)CC(=O)Nc1ccc(OC)cc1 (centres undefined)	·	-1	·	-9%	-21%
COC(=O)c1cc(C)nc(Sc2ccccc2N)n1	18*	21	45*	?	?
O=C(Nc1ccccc1)c1nc2ccccc2s1	48*	161	89*	311%	202%
CCNC(=O)C1CCCN(Cc2ccc(OCc3ccccc3)cc2)CC1 (centres undefined)	·	-64*	·	·	·
Cc1ccc(-c2cc(-c3ccc(C)cc3)[n+](C)o2)cc1	-3	-103*	-1	0.37µM*	1.2µM*
CCOc1ccccc1N1CCN(S(=O)(=O)c2cc(C)ccc2OC)CC1	51*	?	64*	?	-36%
O=C1CC(c2ccc(F)cc2)Sc2nc(-c3ccccc3)c(-c3ccccc3)n21 (centres undefined)	-5	?	-14	37%	0%
Cc1ccc(S(=O)(=O)N2CCN(C(=O)CCN3C(=O)c4ccccc4C3=O)CC2)cc1C	-4	-62*	2	?	-7%
CCN(CC1CCCN(CCc2cccc(F)c2)C1)C(=O)c1cc2ccccc2o1 (centres undefined)	9	-34	11	80%	?
COc1ccc(Cn2c(SCc3cc(C)ccc3C)nc3cc(OC)c(OC)cc3c2=N)cc1	-2	-23	-6	?	1.7µM*
CC(C)COc1ccc(C/C(N)=N/n2cnnc2)cc1	-2	-94*	3	20%	3%
Nc1c(C(=O)N/N=C/c2ccc(OCc3ccccc3)cc2)cnn1-c1ccccc1	9	-24	16	17%	8%
CCOc1ccc(OCC)c(NC(=O)c2cc(S(=O)(=O)N3CCCC3)cn2C)c1	·	-4	·	·	·
COC(=O)COc1ccc(S(=O)(=O)Nc2cc([N+](=O)[O-])ccc2C)cc1	1	-37	-8	-20%	5%
c1ccc(-c2csc3ncnc(NCCN4CCOCC4)c23)cc1	-3	-77*	-21	?	?
CCc1sc(C(=O)NCc2ccco2)cc1Br	19*	50	·	10µM*	1%
Cc1nnnn1/C(=C\c1ccccc1)C(=O)OCC(=O)NC1CCCCC1	·	8	·	?	?
O=S(=O)(c1ccccc1)N1CCN=C1SCc1ccccc1	-2	-20	-9	-3%	?
Cc1ccc(-n2nnnc2SCC(=O)Nc2ccccc2-c2ccccc2)cc1C	3	3	5	4.7µM*	-16%
SMILES	Cycloheximide cs	HCMV antiviral	Shiga toxin inh	Pf growth 96h	Pf growth 48h
COc1cccc(/C=N/NC(=O)c2cccc3ccccc23)c1OC	·	105	·	·	·
COc1ccc(C2CC(c3cccs3)=NN2C(=O)CSc2nc(=O)n3cc(C)ccc3n2)cc1 (centres undefined)	·	-38	·	8.3µM*	10µM*
COc1ccccc1C(NC(=O)C1CCCCC1)c1c(O)ccc2ccccc12 (centres undefined)	-2	-102*	-11	388%	-10%
O=C(NNC(=S)NC(=O)c1ccc(F)cc1)c1cccnc1	-4	-10	1	7%	?
CCCCc1ccc(NC(=O)C2CCCO2)cc1 (centres undefined)	55*	44	72*	159%	-21%
O=C(Cc1ccc([N+](=O)[O-])cc1)N1CCN=C1SCc1ccccc1	1	?	-8	-18%	?
CN1CCC(CNC(=O)Nc2csc3ccccc23)CC1	25	-14	36	59%	0%
COc1ccc(OC)c(CN2CCN(CCCc3ccccc3)C(CCO)C2)c1 (centres undefined)	-3	-102*	-4	?	-11%
CCCCC(=O)N1CCN(c2nc(-c3ccc(F)cc3)cs2)CC1	7	-9	10	?	9%
O=c1cc(Br)c(O)c(Br)cc1Br	·	-5	·	·	·
CCN(CCNC(=O)C1CCN(S(=O)(=O)c2cccc3nsnc23)CC1)c1ccccc1	4	-13	9	49%	?
